# Measurements taken from article PMC10668032, “Altered binding affinity of SIX1-Q177R correlates with enhanced WNT5A and WNT pathway effector expression in Wilms tumor”.
# In all, about 33,000 sequences were measured (“e-score”: median about -0.053, highest 2% from about 0.38 on). Only a selection was taken, and the highest values are over-represented in it overall.
# Target: T1, SIX1 homeodomain (reference allele) (human, UniProt Q15475 108-198)
# T1 sequence: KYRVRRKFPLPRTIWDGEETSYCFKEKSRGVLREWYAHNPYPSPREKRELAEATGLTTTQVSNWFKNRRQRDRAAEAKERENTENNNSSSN
# Experiment: universal protein binding microarray; Universal all-10-mer PBM (8x60K, AMADID 030236), 300 nM GST-tagged protein, Alexa Fluor 488 anti-GST; buffer, salt, pH and temperature not stated (as in Berger); high values mean tight binding
# Details: protein: ivt; tags: N-terminal GST; dsDNA, one strand shown
# Procedure, shortened: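 Binding of GST-tagged homeodomains is given as 8-mer E-scores from the Universal PBM Analysis Suite. The proteins were produced by in vitro transcription/translation, quantified by anti-GST western blot against a recombinant GST standard curve, and applied in duplicate at 300 nM final concentration to universal 'all 10-mer' protein binding microarrays (8×60K format).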
row,Sequence,binding signal
1,CGGTTTCA,0.152 ± 0.0123 E-score
2,ACTATCAT,0.3 ± 0.0715 E-score
3,GAGGATAA,0.278 ± 0.00471 E-score
4,ACACCCTC,0.306 ± 0.00827 E-score
5,GTATCTAA,0.374 ± 0.0214 E-score
6,GTAATATA,0.226 ± 0.0387 E-score
7,AGACCCGG,0.214 ± 0.0594 E-score
8,CCGGCGGA,0.24 ± 0.0642 E-score
9,CATTAATA,0.154 ± 0.0188 E-score
10,CAGGGATC,0.42 ± 0.0412 E-score
11,ATACGGAC,0.193 ± 0.00348 E-score
12,GGATCCCA,0.37 ± 0.0601 E-score
13,ATAGCTTA,0.214 ± 0.0605 E-score
14,GATCGTTA,0.198 ± 0.00351 E-score
15,GCCATATA,0.215 ± 0.0356 E-score
16,CATCCCGA,0.175 ± 0.0394 E-score
17,ATCGCTTG,0.156 ± 0.032 E-score
18,CCGATCGC,0.212 ± 0.0392 E-score
19,ATCCCGAA,0.252 ± 0.0478 E-score
20,ATAGGATA,0.415 ± 0.0252 E-score
21,CATATCGC,0.424 ± 0.0197 E-score
22,ATCTGATA,0.446 ± 0.0144 E-score

row,Sequence,binding signal
1,AGAGATCT,0.198 ± 0.0724 E-score
2,CATGTGAG,0.152 ± 0.0831 E-score
3,ATAGCTAT,0.27 ± 0.0878 E-score
4,TATTCTCA,0.19 ± 0.0783 E-score
5,GGATATAC,0.406 ± 0.0168 E-score
6,ATACTGGA,0.325 ± 0.00489 E-score
7,AAGCGTAT,0.231 ± 0.0511 E-score
8,CTGTATAC,0.338 ± 0.0175 E-score
9,AGGTATAC,0.4 ± 0.0358 E-score
10,CCTTGATA,0.317 ± 0.0459 E-score
11,ATCACCCA,0.308 ± 0.00677 E-score
12,ATATGTAC,0.244 ± 0.0293 E-score
13,CCGCGATA,0.4109 ± 0.00278 E-score
14,TAGGCGAA,0.164 ± 0.00529 E-score
15,GGTGTAGA,0.317 ± 0.04 E-score
16,CCCGTGTA,0.171 ± 0.0224 E-score
17,ATCATCAA,0.199 ± 0.0117 E-score
18,ACGGGATC,0.342 ± 0.0556 E-score
19,CTATAATC,0.157 ± 0.0879 E-score
20,GGGGATTA,0.302 ± 0.0187 E-score
21,ATGGATCC,0.362 ± 0.0547 E-score
22,CAGATGAG,0.203 ± 0.0236 E-score

row,Sequence,binding signal
1,GATATCTA,0.392 ± 0.0618 E-score
2,GGGCTAGA,0.209 ± 0.0223 E-score
3,AGGTGAGA,0.159 ± 0.0138 E-score
4,ACACCTAG,0.231 ± 0.0166 E-score
5,ATATGACC,0.189 ± 0.0241 E-score
6,GATCCACA,0.335 ± 0.0765 E-score
7,CGTATTGA,0.23 ± 0.0207 E-score
8,GACACCCC,0.436 ± 0.0137 E-score
9,CACTATCG,0.211 ± 0.013 E-score
10,ATCGTAGA,0.193 ± 0.0118 E-score
11,CCCCATCG,0.152 ± 0.0278 E-score
12,ATCATTGC,0.244 ± 0.0146 E-score
13,CTCAATAC,0.259 ± 0.0252 E-score
14,CATATCAA,0.452 ± 0.0378 E-score
15,AGTATATG,0.207 ± 0.0381 E-score
16,GCATATTA,0.249 ± 0.0567 E-score
17,GCTGAGAC,0.214 ± 0.0303 E-score
18,AGTATCTA,0.347 ± 0.0371 E-score
19,ACACGGAT,0.4012 ± 0.00112 E-score
20,AGATACAC,0.3801 ± 0.00099 E-score
21,CCGTGATA,0.348 ± 0.0248 E-score
22,CGGGATAC,0.408 ± 0.0263 E-score

row,Sequence,binding signal
1,CTCAAGGA,0.164 ± 0.0491 E-score
2,TAGGGATA,0.41 ± 0.00754 E-score
3,TGATATAA,0.297 ± 0.032 E-score
4,ATCAGGCG,0.25 ± 0.0206 E-score
5,AATCCATA,0.214 ± 0.0274 E-score
6,ACAAGGTA,0.192 ± 0.0136 E-score
7,GGATCCGA,0.376 ± 0.0683 E-score
8,AGGGGGTG,0.186 ± 0.0209 E-score
9,CAGGTAGA,0.15 ± 0.00481 E-score
10,ACGGTATA,0.309 ± 0.0298 E-score
11,ATACTCGG,0.316 ± 0.01 E-score
12,ACTGATAT,0.442 ± 0.0273 E-score
13,ACCTGAGA,0.158 ± 0.0127 E-score
14,AGATCGGG,0.294 ± 0.0193 E-score
15,ATCTCCCG,0.222 ± 0.0116 E-score
16,ATATTATA,0.333 ± 0.0863 E-score
17,AAGGGTAA,0.173 ± 0.0225 E-score
18,AGATCTGC,0.204 ± 0.0418 E-score
19,AGGTGATA,0.418 ± 0.0434 E-score
20,ATTACCCC,0.177 ± 0.0101 E-score
